Assay results: the supplement of paper PMC10127200
Where a name gives a salt, the structure may show the parent alone.

Key:
Experiment in all cases: Euclidean distance of Cell Painting phenotypic profile (signed KS, 77 features) to DMSO centroid (dimensionless distance); 5 or 10 uM (library dependent); higher = stronger phenotypic change vs DMSO (phenoactivity)
Conditions in all cases: 48 h
786-O = test system: 786-O
How it was run: (§1)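 Five cancer lines, together with a healthy fibroblast line, received library compounds for 48 h at a library-dependent 10 or 5 uM and 0.1% DMSO final. Harmony then derived 77 features from confocal 20X images (9 fields/well) of the stained cells, scoring each as a signed Kolmogorov-Smirnov statistic against same-plate vehicle wells. After plate-position correction, correlation weighting and replicate averaging at the top dose, phenoactivity was taken as each profile's Euclidean distance to the median vehicle profile.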

A549 = test system: A549
How it was run: as §1

DU145 = test system: DU145
How it was run: as §1

FB = test system: FB
How it was run: as §1

HEPG2 = test system: HEPG2
How it was run: as §1

OVCAR4 = test system: OVCAR4
How it was run: as §1

SMILES | Euclidean distance (786-O) | Euclidean distance (A549) | Euclidean distance (DU145) | Euclidean distance (FB) | Euclidean distance (HEPG2) | Euclidean distance (OVCAR4)
Cn1cc(-c2ccc(S(=O)(=O)n3ccc(/C=C/C(=O)Nc4ccccc4N)c3)cc2)cn1 | 2.25 | 2.63 | 2.82 | 2.84 | 3.21 | 3.37
Cc1cn(-c2cc(NC(=O)c3ccc(C)c(Nc4nccc(-c5cccnc5)n4)c3)cc(C(F)(F)F)c2)cn1 [Nilotinib (AMN-107)] | 2.33 | 3.94 | 3.46 | 2.13 | 1.09 | 1.8
CCc1cc2c(cc1CC)CC(NC[C@H](O)c1ccc(O)c3[nH]c(=O)ccc13)C2 [Indacaterol Maleate] | 0.915 | 0.63 | 1.14 | 1.67 | 0.818 | 1.02
C/C=C1\[C@H]2C=C(C)C[C@]1(N)c1ccc(=O)[nH]c1C2 [(-)-Huperzine A (HupA)] | 1.09 | 0.676 | 0.79 | 0.881 | 0.528 | 1.07
COc1cc(Nc2ncc(F)c(Nc3ccc4c(n3)N(COP(=O)(O)O)C(=O)C(C)(C)O4)n2)cc(OC)c1OC [Fostamatinib (R788)] | 2.67 | 4.8 | 3.08 | 3.33 | 2.44 | 3.7
CN(CCN1CCC(OC(=O)Nc2ccccc2-c2ccccc2)CC1)C(=O)c1ccc(CN2CCC(C(N)=O)CC2)cc1 [Revefenacin] | 1.01 | 1.27 | 1.01 | 1.33 | 1.25 | 1.44
COC(=O)C1=C(C)NC(C)=C(C(=O)OC(C)(C)CN(C)CCC(c2ccccc2)c2ccccc2)C1c1cccc([N+](=O)[O-])c1 (configuration not stated) [Lercanidipine] | 1.59 | 2.38 | 1.1 | 1.31 | 1.5 | 2.02
CO[C@H]1/C=C/O[C@@]2(C)Oc3c(C)c(O)c4c(O)c(c5c(nc6cc(C)ccn65)c4c3C2=O)NC(=O)/C(C)=C\C=C\[C@H](C)[C@H](O)[C@@H](C)[C@@H](O)[C@@H](C)[C@H](OC(C)=O)[C@@H]1C [Rifaximin] | 1.35 | 0.671 | 0.886 | 1 | 1.9 | 1.06
CC[C@@H](CO)NCCN[C@@H](CC)CO [Ethambutol 2HCl] | 1.58 | 0.663 | 1.06 | 0.73 | 0.465 | 1.38
CCCCCCCCCCCCC[N+](C)(C)Cc1ccccc1 [Benzalkonium chloride] | 2.54 | 2.29 | 2.89 | 1.54 | 2.12 | 2.53
Nc1ncnc2n[nH]c(Nc3ccc(F)cc3)c12 | 0.861 | 2.17 | 1.25 | 1.67 | 0.599 | 1.4
COc1cc(OC)c(NC(=O)Nc2cc(C)on2)cc1Cl | 0.922 | 0.813 | 1.16 | 0.91 | 0.834 | 1.52
CCS(=O)(=O)Nc1ccc2c(c1)/C(=C(/Nc1ccc(CN3CCCCC3)cc1)c1ccccc1)C(=O)N2 [Hesperadin] | 3.36 | 3.8 | 2.47 | 3.41 | 2.69 | 3.25
CCN(CC)C(=S)SSC(=S)N(CC)CC [Disulfiram] | 1.95 | 1.78 | 1.34 | 2.84 | 0.547 | 1.32
N=C(NOCC(O)CN1CCCCC1)c1cccnc1 (configuration not stated) | 1.13 | 0.912 | 1.06 | 1.33 | 0.604 | 1.05
CCC(=O)OCC(=O)[C@@]1(OC(=O)CC)[C@@H](C)C[C@H]2[C@@H]3CCC4=CC(=O)C=C[C@]4(C)[C@@]3(Cl)[C@@H](O)C[C@@]21C [Beclomethasone dipropionate] | 1.09 | 2.14 | 2.46 | 1.95 | 0.575 | 1.8
Cc1ccc(C(=O)Nc2cccc(C(F)(F)F)c2)cc1Nc1nc(-c2cccnc2)nc2c1cnn2C | 3.33 | 3.93 | 3.91 | 1.82 | 3.78 | 1.46
O=C(O)CCC(=O)Nc1ccc(S(=O)(=O)Nc2nccs2)cc1 [Succinylsulfathiazole] | 0.988 | 0.655 | 0.789 | 1.1 | 1.01 | 2.02
O=C(Nc1c(Cl)cncc1Cl)c1ccc(OC(F)F)c(OCC2CC2)c1 [Roflumilast] | 1.07 | 1.27 | 0.92 | 0.952 | 0.815 | 1.12
CCCCC1C(=O)N(c2ccccc2)N(c2ccccc2)C1=O [Phenylbutazone] | 0.905 | 0.759 | 1.5 | 1.25 | 0.482 | 1
CCCc1nc(C)c2c(=O)nc(-c3cc(S(=O)(=O)N4CCN(CC)CC4)ccc3OCC)[nH]n12 [Vardenafil HCl Trihydrate] | 1.18 | 0.732 | 1.26 | 1.02 | 0.77 | 0.83
O=S1(=O)CCN(CN2CCS(=O)(=O)NC2)CN1 [Taurolidine] | 1.32 | 0.797 | 0.913 | 1.04 | 0.654 | 1.46
C=CC(=O)Nc1cccc(Oc2nc(Nc3ccc(N4CCN(C)CC4)cc3)nc3ccsc23)c1 | 4.18 | 3.94 | 2.73 | 3.64 | 3.85 | 3.57
C[N+]1(C)[C@@H]2C[C@@H](OC(=O)C(O)(c3cccs3)c3cccs3)C[C@H]1[C@@H]1O[C@@H]12 [Tiotropium Bromide hydrate] | 1.26 | 0.676 | 0.73 | 1.02 | 0.978 | 0.837

SMILES | Euclidean distance (786-O) | Euclidean distance (A549) | Euclidean distance (DU145) | Euclidean distance (FB) | Euclidean distance (HEPG2) | Euclidean distance (OVCAR4)
CCCCCOc1ccc(-c2ccc(-c3ccc(C(=O)N[C@H]4C[C@@H](O)[C@@H](O)NC(=O)[C@@H]5[C@@H](O)[C@@H](C)CN5C(=O)[C@H]([C@@H](C)O)NC(=O)[C@H]([C@H](O)[C@@H](O)c5ccc(O)cc5)NC(=O)[C@@H]5C[C@@H](O)CN5C(=O)[C@H]([C@@H](C)O)NC4=O)cc3)cc2)cc1 | 0.818 | 0.702 | 1.21 | 0.749 | 1.21 | 1.01
COc1cc2ncnc(Nc3ccc(F)c(Cl)c3)c2cc1OCCCN1CCOCC1 [Gefitinib (ZD1839)] | 2.03 | 2.48 | 2.47 | 1.24 | 1.6 | 1.64
Nc1nc(O)c2ncn(CCC(CO)CO)c2n1 [Penciclovir] | 0.815 | 0.334 | 0.816 | 0.496 | 0.404 | 1.17
CCN(CC)C(=O)N1CCN(C)CC1 [Diethylcarbamazine citrate] | 0.755 | 0.674 | 0.703 | 0.826 | 0.536 | 1.14
CC(C)(O)c1cc(Nc2cc(Oc3cn(C4CC4)nc3C3CCOCC3)ccn2)ccn1 | 0.999 | 0.879 | 1.32 | 1.38 | 1.09 | 1.36
CC(C)c1cc(C(C)C)c(CC(=O)NS(=O)(=O)Oc2c(C(C)C)cccc2C(C)C)c(C(C)C)c1 [Avasimibe] | 4.24 | 1.79 | 0.813 | 0.86 | 0.752 | 0.819
CC(C)(Oc1ccc(CCNC(=O)c2ccc(Cl)cc2)cc1)C(=O)O [Bezafibrate] | 0.885 | 1.16 | 0.777 | 1.09 | 1.04 | 1.71
CC(=O)[C@]1(O)Cc2c(O)c3c(c(O)c2[C@@H](O[C@H]2C[C@H](N)[C@H](O)[C@H](C)O2)C1)C(=O)c1ccccc1C3=O [Idarubicin HCl] | 5.7 | 4.85 | 4.5 | 4.44 | 5.24 | 6.18
CCCCCN(C)CCC(O)(P(=O)(O)O)P(=O)(O)O [Ibandronate sodium] | 1.42 | 1.09 | 0.856 | 1.59 | 1.38 | 1.49
CCN1CCN(C(=O)N[C@@H](C(=O)N[C@@H]2C(=O)N3[C@@H]2SC(C)(C)[C@@H]3C(=O)O)c2ccccc2)C(=O)C1=O [Piperacillin Sodium] | 1.11 | 0.62 | 0.884 | 1.1 | 0.514 | 1.25
OCc1ccccc1O[C@@H]1O[C@H](CO)[C@@H](O)[C@H](O)[C@H]1O [Salicin] | 1.17 | 0.655 | 0.503 | 0.638 | 0.419 | 1.21
NNc1nncc2ccccc12 [Hydralazine HCl] | 1.33 | 1.23 | 0.857 | 1.33 | 0.411 | 0.975
CC(C)c1nc(CN(C)C(=O)N[C@@H](CCN2CCOCC2)C(=O)N[C@H](CC[C@H](Cc2ccccc2)NC(=O)OCc2cncs2)Cc2ccccc2)cs1 [Cobicistat (GS-9350)] | 2.05 | 2.31 | 1.67 | 1.66 | 1.23 | 1.96
COc1ccc(C(=O)NCc2ccc(OCCN(C)C)cc2)cc1OC [Itopride hydrochloride] | 1.63 | 0.807 | 0.903 | 0.871 | 1.09 | 0.695
C=CC(=O)Nc1ccc2ncnc(Nc3ccc(OCc4cccc(F)c4)c(Cl)c3)c2c1 | 2.14 | 1.92 | 1.99 | 2.48 | 1.03 | 3.41
CCc1oc2ccccc2c1C(=O)c1cc(Br)c(O)c(Br)c1 [Benzbromarone] | 0.882 | 0.749 | 0.48 | 1.01 | 0.723 | 1.14
CCOCCn1c(C2CCN(CCc3ccc(C(C)(C)C(=O)O)cc3)CC2)nc2ccccc21 [Bilastine] | 1.25 | 1.12 | 1.37 | 0.933 | 0.505 | 0.894
CC1=C[C@H](O)CC(C)(C)[C@H]1/C=C/C(C)=C/C=C/C(C)=C/C=C/C=C(C)/C=C/C=C(C)/C=C/C1=C(C)C[C@@H](O)CC1(C)C [lutein] | 0.901 | 0.452 | 1.78 | 0.947 | 1.18 | 1
CNC(=C[N+](=O)[O-])NCCSCc1ccc(CN(C)C)o1 [Ranitidine] | 0.881 | 0.596 | 0.696 | 0.903 | 1.02 | 0.83
Nc1ccn([C@@H]2O[C@H](CO)[C@@H](O)[C@H]2O)c(=O)n1 [Cytidine] | 1.92 | 0.659 | 1.04 | 0.943 | 1.9 | 1
CCCSc1ccc2[nH]c(NC(=O)OC)nc2c1 [Albendazole] | 2.6 | 2.42 | 2.81 | 2.49 | 2.15 | 2.48
COCCCOc1ccnc(C[S+]([O-])c2nc3ccccc3[nH]2)c1C (configuration not stated) [Rabeprazole] | 1.5 | 0.662 | 0.942 | 1.03 | 1.49 | 0.928
CC(C)(O)CC[C@@H](O)[C@](C)(O)[C@H]1CC[C@@]2(O)C3=CC(=O)[C@@H]4C[C@@H](O)[C@@H](O)C[C@]4(C)[C@H]3CC[C@]12C [20-Hydroxyecdysone] | 0.539 | 1.05 | 1.19 | 1.28 | 1.06 | 1.08
